Source: PubChem BioAssay
Values without a mark were called inactive. The list shows a part of the results. The source made the active and inactive calls.

Tests used:
[1] = molecular target: Inward rectifier potassium channel 2 (Mus musculus) (UniProt P35561); assay: inhibition of Kir2.1 inward rectifier potassium flux – cell-based, FluxOR thallium flux, duplicate, confirmation (AID 2032); settings: Kir2.1-expressing cells, FluxOR thallium flux fluorescence, at 10 µM; stronger effect = lower value
Inward rectifier potassium channel 2 (Mus musculus), sequence (P35561 whole entry, looked up): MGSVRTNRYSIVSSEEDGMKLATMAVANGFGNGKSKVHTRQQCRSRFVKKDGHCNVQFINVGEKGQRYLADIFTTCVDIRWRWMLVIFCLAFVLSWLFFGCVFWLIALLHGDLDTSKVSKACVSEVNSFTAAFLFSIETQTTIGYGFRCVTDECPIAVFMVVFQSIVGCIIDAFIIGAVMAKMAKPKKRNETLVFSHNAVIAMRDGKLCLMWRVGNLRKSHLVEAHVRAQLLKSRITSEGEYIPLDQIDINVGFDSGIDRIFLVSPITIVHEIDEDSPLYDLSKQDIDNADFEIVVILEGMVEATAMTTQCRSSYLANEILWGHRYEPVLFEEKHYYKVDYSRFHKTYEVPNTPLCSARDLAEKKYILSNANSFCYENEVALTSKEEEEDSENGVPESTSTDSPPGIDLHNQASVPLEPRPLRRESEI

[2] = parental HEK293 cell activity, no Kir2.1 – FluxOR thallium flux, duplicate, single concentration, counter-screen for Kir2.1 inhibitor project, confirmation (AID 2105;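 active = dye signal at least 3 control SD above or below untreated wells in both duplicates, raw fluorescence within 3, either direction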;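 for FluxOR signal as % of negative control (100 = no effect): percent is based on the flux ratio of peak minus minimum fluorescence over baseline F0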); settings: parental HEK293 cells, FluxOR thallium flux fluorescence, at 10 µM; 0% = unstimulated blank wells
[3] = molecular target: Short transient receptor potential channel 4 (Mus musculus) (UniProt Q9QUQ5); assay: DAMGO-gated TRPC4 membrane potential modulation – cell-based, second specificity screen, HEK293 TRPC4/mu-opioid, selectivity assay for TRPC6 inhibitor project, confirmation (AID 2776;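 active = compounds whose fluorescence signal differed from control wells by over 3 SD, either direction, in both duplicate plates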); settings: HEK293 TRPC4/MOR, membrane potential dye fluorescence, at 10 µM, channel activated by saturating DAMGO dose; stronger effect = higher value
Short transient receptor potential channel 4 (Mus musculus), sequence (Q9QUQ5 whole entry, looked up): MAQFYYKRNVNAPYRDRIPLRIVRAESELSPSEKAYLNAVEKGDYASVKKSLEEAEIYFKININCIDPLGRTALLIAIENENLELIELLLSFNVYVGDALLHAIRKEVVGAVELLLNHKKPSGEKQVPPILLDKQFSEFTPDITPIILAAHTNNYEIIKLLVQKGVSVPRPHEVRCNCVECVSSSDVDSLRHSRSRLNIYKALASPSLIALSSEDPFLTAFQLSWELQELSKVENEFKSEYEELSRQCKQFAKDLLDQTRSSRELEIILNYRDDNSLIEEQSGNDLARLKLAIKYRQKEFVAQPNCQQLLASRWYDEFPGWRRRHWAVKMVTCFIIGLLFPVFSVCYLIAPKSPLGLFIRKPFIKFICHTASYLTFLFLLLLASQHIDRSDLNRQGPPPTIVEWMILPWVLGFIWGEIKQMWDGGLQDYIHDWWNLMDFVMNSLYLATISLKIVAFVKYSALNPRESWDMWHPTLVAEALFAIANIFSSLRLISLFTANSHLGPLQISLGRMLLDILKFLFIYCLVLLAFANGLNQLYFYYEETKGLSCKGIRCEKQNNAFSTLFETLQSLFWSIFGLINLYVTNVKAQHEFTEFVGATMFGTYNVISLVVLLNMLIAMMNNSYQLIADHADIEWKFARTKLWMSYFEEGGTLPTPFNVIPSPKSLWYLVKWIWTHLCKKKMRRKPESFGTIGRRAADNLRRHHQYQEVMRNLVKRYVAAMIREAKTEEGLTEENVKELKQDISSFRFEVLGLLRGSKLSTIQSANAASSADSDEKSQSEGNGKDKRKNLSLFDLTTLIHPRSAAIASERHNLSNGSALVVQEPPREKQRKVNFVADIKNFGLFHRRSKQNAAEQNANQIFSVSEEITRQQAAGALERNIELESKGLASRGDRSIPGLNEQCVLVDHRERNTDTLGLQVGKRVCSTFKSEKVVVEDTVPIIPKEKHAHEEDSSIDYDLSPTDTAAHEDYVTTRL

[4] = tested on: transient receptor potential cation channel C4 (TRPC4), mouse; assay: membrane potential change in TRPC4 cells – cell-based, HEK293 TRPC4/mu-opioid, membrane potential dye, selectivity assay for TRPC6 inhibitor project, confirmation (AID 2777;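 active = rise or fall in signal beyond 3 SD of buffer-only wells in both replicate plates, either sign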;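 note: integrated kinetic ratio of fluorescence range over baseline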); settings: membrane potential fluorescence, at 10 µM
[5] = parental HEK293 depolarization signal interference – cell-based, second counter screen, counter-screen for TRPC6 inhibitor project, confirmation (AID 2779;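 active = membrane potential signal moving either way by over 3 SD of the maximum-effect control, in both duplicate plates, meaning non-specific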); settings: parental HEK293 membrane potential dye fluorescence; at 10 µM; maximal acetylcholine challenge after compound addition
[6] = nonspecific voltage dye signal in HEK293 – cell-based, parental HEK293, counter-screen for TRPC6 inhibitor project, confirmation (AID 2780;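 active = membrane potential signal shifting up or down by more than 3 SD of buffer-only wells, on both duplicate plates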;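 note: plate controls were buffer EC0 wells for no effect and acetylcholine ECmax wells for full effect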); settings: parental HEK293 membrane potential dye fluorescence; at 10 µM
[7] = molecular target: Short transient receptor potential channel 6 (Mus musculus) (UniProt Q61143); assay: blockers of TRPC6 cation channel activity – HEK293 cells, membrane potential dye, duplicate, confirmation (AID 488960;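 active = fluorescence ratio falls more than 5 SD below the full-stimulation control mean, in both duplicate runs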;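 for inhibition: integrated fluorescence ratio of peak minus minimum over baseline after agonist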); settings: ACh-evoked depolarization, at 10 µM; stronger effect = higher value
Short transient receptor potential channel 6 (Mus musculus), sequence (Q61143 whole entry, looked up): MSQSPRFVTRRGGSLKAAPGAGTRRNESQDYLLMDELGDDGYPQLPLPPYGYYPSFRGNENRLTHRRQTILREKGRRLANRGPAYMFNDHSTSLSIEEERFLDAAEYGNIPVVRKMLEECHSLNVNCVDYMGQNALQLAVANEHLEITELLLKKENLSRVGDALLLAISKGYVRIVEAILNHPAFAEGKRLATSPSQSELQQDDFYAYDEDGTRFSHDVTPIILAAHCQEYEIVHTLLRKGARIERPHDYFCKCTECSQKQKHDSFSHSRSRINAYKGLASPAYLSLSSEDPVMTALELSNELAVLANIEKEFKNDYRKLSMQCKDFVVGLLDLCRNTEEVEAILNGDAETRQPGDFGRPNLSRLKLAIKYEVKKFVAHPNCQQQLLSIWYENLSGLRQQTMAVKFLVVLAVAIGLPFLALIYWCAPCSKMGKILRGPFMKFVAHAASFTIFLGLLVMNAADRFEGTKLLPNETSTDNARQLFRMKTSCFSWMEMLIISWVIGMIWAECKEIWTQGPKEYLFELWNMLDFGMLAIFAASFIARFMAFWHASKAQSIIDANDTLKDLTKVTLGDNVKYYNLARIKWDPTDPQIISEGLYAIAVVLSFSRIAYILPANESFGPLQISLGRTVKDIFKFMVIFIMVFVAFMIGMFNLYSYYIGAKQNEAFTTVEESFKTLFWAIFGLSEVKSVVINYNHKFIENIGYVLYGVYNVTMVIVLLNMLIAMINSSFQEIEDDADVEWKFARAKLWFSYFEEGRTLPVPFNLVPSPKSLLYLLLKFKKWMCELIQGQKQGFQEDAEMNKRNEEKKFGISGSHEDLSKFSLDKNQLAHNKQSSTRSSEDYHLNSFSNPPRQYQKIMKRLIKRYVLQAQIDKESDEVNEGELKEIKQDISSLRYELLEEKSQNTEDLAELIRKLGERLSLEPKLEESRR

[8] = parental CHO-K1 cell activation, no KCNQ2 – FluxOR thallium flux, duplicate, counter-screen for KCNQ2 potentiator project, confirmation (AID 2282;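 active = signal rise of at least 3 SD above the untreated control mean, in both duplicate wells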;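 note: counter screen of KCNQ2 potentiator hits so any rise reflects channel-independent effects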); settings: parental CHO-K1 cells, FluxOR thallium flux fluorescence; at 10 µM; stronger effect = higher value; zero = vehicle mean+3SD, 100% = vehicle-minus-blank window
[9] = molecular target: Potassium voltage-gated channel subfamily KQT member 1 (Homo sapiens) (UniProt P51787); assay: KCNQ1 activation in stable CHO cells – cell-based, FluxOR thallium flux, selectivity assay for KCNQ2 potentiator project, confirmation (AID 2283;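 active = fluorescence ratio rise of at least 3 SD of vehicle wells above their mean, in both replicate wells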;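 note: 0% = vehicle mean plus 3 SD and 100% = vehicle minus unstimulated blank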); settings: FluxOR thallium flux fluorescence, at 10 µM, stronger effect = higher value, beyond 3SD, as % of vehicle-control signal
Potassium voltage-gated channel subfamily KQT member 1 (Homo sapiens), sequence (P51787 whole entry, looked up): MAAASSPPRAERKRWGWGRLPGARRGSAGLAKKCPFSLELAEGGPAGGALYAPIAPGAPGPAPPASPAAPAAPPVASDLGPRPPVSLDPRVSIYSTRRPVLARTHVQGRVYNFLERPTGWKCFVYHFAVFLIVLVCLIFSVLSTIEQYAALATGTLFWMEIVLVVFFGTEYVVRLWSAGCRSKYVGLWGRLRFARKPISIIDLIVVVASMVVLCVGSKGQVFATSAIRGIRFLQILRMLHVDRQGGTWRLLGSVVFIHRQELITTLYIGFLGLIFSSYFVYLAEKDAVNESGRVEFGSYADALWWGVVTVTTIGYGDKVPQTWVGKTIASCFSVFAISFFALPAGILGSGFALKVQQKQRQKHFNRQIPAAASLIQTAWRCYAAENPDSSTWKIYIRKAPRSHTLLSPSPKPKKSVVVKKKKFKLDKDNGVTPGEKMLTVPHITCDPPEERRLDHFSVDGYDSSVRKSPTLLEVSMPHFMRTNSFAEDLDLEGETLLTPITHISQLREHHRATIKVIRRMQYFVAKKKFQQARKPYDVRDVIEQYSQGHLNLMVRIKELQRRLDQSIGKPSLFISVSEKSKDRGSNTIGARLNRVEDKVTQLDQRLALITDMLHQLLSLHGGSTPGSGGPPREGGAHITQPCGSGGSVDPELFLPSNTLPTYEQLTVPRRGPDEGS

[10] = molecular target: Potassium voltage-gated channel subfamily KQT member 2 (Rattus norvegicus) (UniProt O88943); assay: KCNQ2 potassium channel activity enhancers – cell-based, CHO, FluxOR thallium flux, duplicate, confirmation (AID 2287;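 active = fluorescence ratio rising 3 SD or more over the vehicle control mean in both replicates, plus primary screen hit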;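 note: peak minus minimum thallium fluorescence divided by baseline after K/Tl stimulus; 0% = vehicle mean plus 3 SD and 100% = vehicle minus unstimulated blank difference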); settings: CHO-KCNQ2 cells, FluxOR thallium flux fluorescence; at 10 µM; stronger effect = higher value
[11] = molecular target: Inward rectifier potassium channel 2 (Mus musculus) (UniProt P35561); assay: PubChem AID 2345; settings: HEK293 Kir2.1, FluxOR thallium flux fluorescence; at 10 µM; stronger effect = higher value;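 note: 0% = vehicle mean plus 3 SD and 100% = vehicle minus no-stimulus blank window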
[12] = molecular target: Potassium voltage-gated channel subfamily KQT member 2 (Rattus norvegicus) (UniProt O88943); assay: W236L mutant KCNQ2 current enhancers – cell-based, rat KCNQ2 W236L, CHO, automated patch clamp, mechanism study for KCNQ2 potentiator project (AID 2558;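 active = current increase at least 3 SD of the untreated controls above them in both duplicate recordings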); settings: at 25 µM
[13] = molecular target: Potassium voltage-gated channel subfamily KQT member 1 (Homo sapiens) (UniProt P51787); assay: blockers of human KCNQ1 channel – cell-based, Tl flux, duplicate, confirmation (AID 588353;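 active = primary screen active, with duplicate mean exceeding buffer control mean plus 3 SD of buffer wells, cut at about 28% in these data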;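 note: 0% = buffer control ratio and 100% = XE991 inhibitor control ratio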); settings: KCNQ1 cell line, FluxOR thallium flux fluorescence; at 10 µM; stronger effect = higher value
[14] = nonspecific activity in CHO-K1 cells without KCNQ1 – parental CHO cells, Tl flux, counter-screen for KCNQ1 inhibitor project (AID 588366;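 active = mean of duplicate thallium-flux fluorescence ratios in parental host cells more than 5 SD below the buffer control mean, cut at about 0.38 in these data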;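 note: ratio is peak minus minimum fluorescence divided by baseline fluorescence; actives read low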); settings: parental CHO-K1, FluxOR thallium flux fluorescence ratio; at 10 µM; stronger effect = lower value; zero means no signal rise above baseline
[15] = molecular target: Potassium voltage-gated channel subfamily KQT member 1 (Homo sapiens) (UniProt P51787); assay: block of human KCNQ1 potassium current – cell-based, automated electrophysiology, orthogonal assay, confirmation (AID 624120;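 active = KCNQ1 current drop exceeding 3 SD of negative control wells, seen in both duplicate runs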); settings: KCNQ1-CHO cells, automated patch clamp current; at 10 µM
[16] = molecular target: Potassium voltage-gated channel subfamily KQT member 2 (Rattus norvegicus) (UniProt O88943); assay: block of rat KCNQ2 potassium channel – cell-based, selectivity assay for KCNQ1 inhibitor project (AID 651746;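 active = mean percent inhibition of the KCNQ2 thallium signal more than 5 SD above the buffer-only control wells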); settings: KCNQ2 cells, FluxOR thallium flux fluorescence, at 10 µM; stronger effect = higher value
[17] = molecular target: Potassium voltage-gated channel subfamily E member 1 (Homo sapiens) + Potassium voltage-gated channel subfamily KQT member 1 (Homo sapiens) (UniProt P15382+P51787); assay: block of human IKs channel complex – CHO-K1 cells, thallium flux, FluxOR, selectivity assay for KCNQ1 inhibitor project (AID 652147;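 active = mean percent inhibition of duplicate wells above the buffer-only control mean plus 3 SD of those controls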); settings: KCNQ1/KCNE1 cells, FluxOR thallium flux fluorescence; at 10 µM
Potassium voltage-gated channel subfamily E member 1 (Homo sapiens) + Potassium voltage-gated channel subfamily KQT member 1 (Homo sapiens), sequence (P51787 whole entry, looked up): as the sequence (P51787 whole entry, looked up) above

[18] = molecular target: Short transient receptor potential channel 6 (Mus musculus) (UniProt Q61143); assay: mouse TRPC6 channel activators, confirmation, HEK293 cells, membrane potential dye, duplicate (AID 488961;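 active = ratio signal rise beyond 5 SD above unstimulated control wells' mean, seen in both duplicate runs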); settings: HEK293-TRPC6 membrane potential dye fluorescence, FDSS, at 10 µM; stronger effect = higher value
[19] = nonspecific flux increase, KCNQ1-free cells – parental CHO cells, counter-screen for KCNQ1 potentiator project (AID 493006;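 active = duplicate-averaged activation above buffer control mean plus 5 SD of those controls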;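 note: fluorescence ratio of max minus min over baseline after K+ and Tl+ depolarization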); settings: parental CHO-K1 cells, FluxOR thallium flux, at 10 µM; stronger effect = higher value
[20] = molecular target: Potassium voltage-gated channel subfamily KQT member 1 (Homo sapiens) (UniProt P51787); assay: enhancement of KCNQ1 channel thallium flux – FluxOR thallium flux, CHO cells, duplicates, confirmation (AID 493007;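 active = potentiation averaged over duplicate wells exceeding buffer-only control mean by more than 3 SD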;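 note: 0% = buffer-only wells and 100% = R-L3 activator control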); settings: KCNQ1 cell line, FluxOR thallium flux fluorescence, at 10 µM; stronger effect = higher value, % of reference activator effect, buffer zero
[21] = molecular target: Potassium voltage-gated channel subfamily KQT member 2 (Rattus norvegicus) (UniProt O88943); assay: KCNQ2 thallium flux enhancement – KCNQ2-CHO-K1 cells, selectivity assay for KCNQ1 potentiator project (AID 493009;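 active = mean duplicate potentiation above the buffer control mean plus 5 SD of buffer wells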;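 note: assay conditions were tuned for KCNQ1 rather than KCNQ2 modulators; signal is max minus min fluorescence divided by baseline after thallium stimulus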); settings: FluxOR thallium flux fluorescence, at 10 µM; stronger effect = higher value, scaled: buffer 0, activator control 100
[22] = molecular target: Potassium voltage-gated channel subfamily KQT member 1 (Homo sapiens) (UniProt P51787); assay: KCNQ1 activators by electrophysiology – IonWorks patch clamp, KCNQ1-CHO cells, orthogonal assay for KCNQ1 potentiator project, confirmation (AID 493184;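 active = current rise at least 3 SD above the untreated control mean in each of two repeat wells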); settings: automated patch clamp current, at 10 µM; stronger effect = higher value

Structure (SMILES): O=C(NC(Nc1nc2ccc([N+](=O)[O-])cc2s1)(C(F)(F)F)C(F)(F)F)c1ccccc1
- outcome [1]: inactive
- outcome [2]: inactive
- inhibition [3]: 45% (active)
- activity change, negative = inhibition [4]: 60.8% (active)
- outcome [5]: inactive
- membrane potential signal change [6]: 36.6% (active)
- inhibition [7]: 93.7% (active)

Structure (SMILES): Cc1ccc(CS(=O)(=O)c2ncc(Cl)c(C(=O)Nc3nnc(C)s3)n2)cc1
- activity increase over 3SD of controls [8]: 30.6% (active)
- activation over 3SD threshold [9]: 79.7% (active)
- potentiation, less the hit threshold [10]: -85.4%
- activity over 3SD threshold [11]: -51.4%
- current increase over 3SD of negative controls (%), stronger effect = higher value [12]: 48.4% (active)

Structure (SMILES): CCC1(C)Cc2c(sc3nnn(CC(=O)Nc4ccc(Cl)cc4)c(=O)c23)CO1 (centres undefined)
- outcome [1]: inactive
- outcome [2]: inactive
- activity increase over 3SD of controls [8]: -19.3%
- activation over 3SD threshold [9]: 4.5% (active)
- potentiation, less the hit threshold [10]: 2.2% (active)
- activity over 3SD threshold [11]: -36.4%
- outcome [12]: inactive

Structure (SMILES): FC(F)(F)c1cccc(NC(=S)Nc2cccc(Cl)c2)c1
- outcome [1]: inactive
- outcome [2]: inactive
- activity increase over 3SD of controls [8]: -22.1%
- activation over 3SD threshold [9]: -10.3%
- potentiation, less the hit threshold [10]: -4.8%
- activity over 3SD threshold [11]: -40.2%
- outcome [12]: inactive
- inhibition [13]: 112% (active)
- fluorescence ratio (Tl flux) [14]: 0.527
- outcome [15]: inactive
- outcome [16]: inactive
- outcome [17]: inactive

Structure (SMILES): Cc1ccc(S(=O)(=O)N2CCN(C(=O)COC(=O)c3c(C)cc(C)cc3C)CC2)c(C)c1
- outcome [1]: inactive
- outcome [2]: inactive
- activity increase over 3SD of controls [8]: -0.8%
- activation over 3SD threshold [9]: -20.8%
- potentiation, less the hit threshold [10]: 14.7% (active)
- activity over 3SD threshold [11]: -17.6%
- outcome [12]: inactive

Structure (SMILES): CCN(CC(=O)NC(=O)NCc1ccccc1)Cc1nc2ccccc2c(=O)[nH]1
- outcome [1]: inactive
- outcome [2]: inactive
- activity increase over 3SD of controls [8]: -2.8%
- activation over 3SD threshold [9]: -14.6%
- potentiation, less the hit threshold [10]: -3%
- activity over 3SD threshold [11]: -39%
- outcome [12]: inactive

Structure (SMILES): Cc1cc2oc3ccc(NCCC4CCCN4C)cc3c(=O)c2cc1C (centres undefined)
- outcome [1]: inactive
- FluxOR signal as % of negative control (100 = no effect) [2]: 67.5% (active)
- inhibition [3]: 63% (active)
- activity change, negative = inhibition [4]: 8.34% (active)
- outcome [5]: inactive
- membrane potential signal change [6]: 5.47% (active)
- outcome [7]: inactive
- outcome [18]: inactive

Structure (SMILES): CCn1c(=S)[nH]c2sc3c(c2c1=O)CCCCC3
- outcome [1]: inactive
- FluxOR signal as % of negative control (100 = no effect) [2]: 402% (active)
- activity increase over 3SD of controls [8]: -14.2%
- activation over 3SD threshold [9]: -21.6%
- potentiation, less the hit threshold [10]: 43.5% (active)
- activity over 3SD threshold [11]: -16.8%
- outcome [12]: inactive
- activation [19]: 516% (active)
- potentiation [20]: 258% (active)
- potentiation [21]: 530% (active)
- outcome [22]: inactive
